An excerpt weighted towards active compounds, which were near 19% of everything screened.
TDP1 inh: qHTS Assay for Inhibitors of Tyrosyl-DNA Phosphodiesterase (TDP1); AID 485290, 2010; Potency, µM (top dose mostly 130 µM), inactives show top-dose activity change, negative = inhibition, most hits filed as inhibitors; 350,000 compounds, 0.28% hits; Tyrosyl-DNA phosphodiesterase 1 (Homo sapiens), Q9NUW8; recombinant TDP1, AlphaScreen DNA substrate cleavage; further: potency means the concentration at half of the fitted maximal effect; on the % scale 0 is the no-effect control and ±100 the full control effect; nearly all actives have a fitted effect of over 40% in size
Target sequence (Q9NUW8 whole entry, looked up): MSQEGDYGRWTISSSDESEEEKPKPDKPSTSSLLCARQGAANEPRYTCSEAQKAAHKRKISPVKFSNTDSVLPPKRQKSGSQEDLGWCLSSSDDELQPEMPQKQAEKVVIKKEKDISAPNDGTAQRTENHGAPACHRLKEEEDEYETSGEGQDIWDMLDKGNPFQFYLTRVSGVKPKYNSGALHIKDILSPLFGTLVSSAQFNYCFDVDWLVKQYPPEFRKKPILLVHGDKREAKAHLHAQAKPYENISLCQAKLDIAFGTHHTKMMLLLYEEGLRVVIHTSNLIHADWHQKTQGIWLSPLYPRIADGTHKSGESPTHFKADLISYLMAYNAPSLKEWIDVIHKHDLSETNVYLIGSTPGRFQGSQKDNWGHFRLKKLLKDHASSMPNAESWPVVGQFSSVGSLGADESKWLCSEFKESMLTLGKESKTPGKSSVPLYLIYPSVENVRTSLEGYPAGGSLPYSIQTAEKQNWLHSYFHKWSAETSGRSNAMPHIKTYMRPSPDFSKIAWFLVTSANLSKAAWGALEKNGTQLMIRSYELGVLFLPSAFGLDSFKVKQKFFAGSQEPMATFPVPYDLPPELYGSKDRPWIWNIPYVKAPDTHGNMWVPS
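Recombinant E. coli-expressed Tdp1 (1 nM) preincubated with compound 15 min at RT, then 5'-biotin/3'-phosphotyrosine-FITC DNA substrate (15 nM) added for 5 min. AlphaScreen beads (10 ug/ml) added, 10 min RT; tyrosine-FITC cleavage read as signal loss.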
TDP1 cell noCPT: qHTS for Inhibitors of human tyrosyl-DNA phosphodiesterase 1 (TDP1): qHTS in cells in absence of CPT | AID 686978, 2013 | DT40 Tdp1-/- hTDP1 cells, no CPT, ATP luminescence, 48 h | 420,000 compounds, 15% hits | Potency, µM (series often up to 46.2 µM), inactives show at the top dose activity change, negative = growth inhibition, hits mostly inhibitors; further: potency means the concentration at half of the fitted maximal effect; on the % scale 0 is the no-effect control and ±100 the full control effect; nearly all actives have a fitted effect of over 55% in size
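Seeded 400 DT40-hTDP1 cells/well (vehicle DMSO, no 20 nM CPT); pinned compounds; ≥48 hr at 37 °C; CellTiter-Glo luminescence as viability measure.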
IL1B secr inh: qHTS for Inhibitors of Inflammasome Signaling: IL-1-beta AlphaLISA Primary Screen; THP-1 LPS/ATP IL-1B secretion, AlphaLISA, 16 h; hits give low values; activity change, % at 57.5 µM; 360,000 compounds, 4.7% hits; in the data active means activity change below about -50%; inconclusive means mostly about -30% to -49%; further: on the % scale 0 is the no-effect control and ±100 the full control effect
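THP-1 cells pretreated 1 hr with compounds (up to 57.5 uM final), then stimulated with LPS (250 ng/mL final) plus ATP (1.25 mM final); secreted IL-1B measured by AlphaLISA after 16 hr, decreased signal indicating inhibition.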
HepG2 viability: qHTS for Inhibitors of TGF-b: Cytotox Counterscreen; HepG2 CAGA-GFP viability, ATP luminescence, 18 h; Potency, µM (series often up to 46.1 µM), for the others: at the top dose activity change, negative = cytotoxicity, actives largely listed as cytotoxic; 410,000 compounds, 0.76% hits; further: potency means the concentration at half of the fitted maximal effect
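CellTiter-Glo luminescence gave cytotoxicity after 18 hours at 37 degrees C. The cells were HepG2 CAGA-GFP in 1% FBS DMEM, stimulated with 500 pg/mL TGF-beta after compound addition. %Activity was normalised to no-cell wells (complete cell-killing) and DMSO (no toxicity), and curves were fitted and classified.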
TGFb inhibitor: qHTS for Inhibitors of TGF-b | AID 588855, 2011 | 410,000 compounds, 1.2% hits | HepG2 CAGA-GFP TGF-b/SMAD3 reporter, GFP fluorescence, 18 h; TGF-beta stimulated, 500 pg/mL final | Potency, µM (series often up to 46.1 µM), inactives show at the highest dose activity, negative = inhibition, most hits filed as inhibitors; further: potency means the concentration at half of the fitted maximal effect; on the % scale 0 is the no-effect control and ±100 the full control effect; nearly all actives have a fitted effect of over 65% in size
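GFP signal (ex488/em500-530) from TGF-beta-stimulated HEPG2 CAGA-GFP cells, 500 pg/mL final, 18 h at 37 degrees C in DMEM plus 1% FBS, normalized to unstimulated and DMSO-stimulated controls.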
TDP1 cell CPT: qHTS for Inhibitors of human tyrosyl-DNA phosphodiesterase 1 (TDP1): qHTS in cells in presence of CPT; Potency, µM (series often up to 46.2 µM), for inactives: at the top dose activity change, negative = growth inhibition, most hits filed as inhibitors; 420,000 compounds, 12% hits; chicken DT40 Tdp1-/-;hTDP1 cells + 20 nM CPT, ATP luminescence, 48 h; further: potency means the concentration at half of the fitted maximal effect; on the % scale 0 is the no-effect control and ±100 the full control effect; nearly all actives have a fitted effect of over 55% in size
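Chicken DT40 Tdp1-/- cells stably complemented with human TDP1 were seeded at 400 cells/well in medium containing 20 nM camptothecin, exposed to pin-transferred compounds, and grown at 37 °C for at least 48 hr. Viability was read as ATP luminescence.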
The depositor's hits bear a star; i = inactive; ? = inconclusive; . = not tested or not shown; [ ] = another dose, or the depositor's remark. Unless noted, the call rests on the fitted dose curve; in most records, active means well fitted curve in the direction sought with a large enough effect; inconclusive means small, poorly fitted or top-dose-only effect, or another doubt; inactive means no such curve, though single readings can be large; an effect the other way counts as inactive or inconclusive.

SMILES	TDP1 inh	TDP1 cell noCPT	IL1B secr inh	HepG2 viability	TGFb inhibitor	TDP1 cell CPT
CCOCc1c(C(=O)Nc2ccccc2N2CCN(C)CC2)oc2ccccc12	-3%	10µM*	-57*	-36%	-11%	8.2µM*
COc1cc(CN2CC(=O)N(c3ccc(C)cc3)C2=S)cc(OC)c1OC	-5%	26µM*	2	-18%	-30%	?
COc1ccc(NC(=O)c2ccc3c(SCC(=O)O)c4c(nc3c2)CCCC4)cc1Cl	2%	.	.	.	.	.
Cc1ccc(N(C(=O)c2ccco2)C(C(=O)NC2CCCC2)c2ccco2)c(C)c1 (centres undefined)	2%	?	-4	-4%	8%	-27%
Cc1ccc(CNC(=O)[C@@H]2C[C@H]2[C@@H](NP(=O)(c2ccccc2)c2ccccc2)c2ccccc2)o1	8%	.	.	.	.	.
Cc1ccc(C)c(NC(=O)NCc2ccc3c(c2)CCN3C(=O)c2ccccc2)c1	-4%	?	.	-3%	-3%	21µM*
CC(=O)c1ccc(N2CCN(C(=O)c3cc4c(-c5ccccc5F)nn(C)c4s3)CC2)cc1	1%	18µM*	3	-22%	-17%	18µM*
CN(c1ccccc1)S(=O)(=O)c1ccc(NC(=O)c2cc(=O)c3ccccc3o2)cc1	6%	16µM*	.	0%	2%	13µM*
CN(CC(=O)Nc1ccc(F)c(F)c1F)C(=O)Cc1ccc2c(c1)OCCO2	1%	-15%	0	2%	22%	-18%
O=C(N/N=C/c1cccc2ccccc12)c1ccncc1	.	-16%	-2	10%	25%	2%
COC(=O)N/N=C/c1cn(Cc2ccc(Cl)cc2Cl)c2ccccc12	3%	?	-28	0%	-10%	?
COc1ccc(-c2nnc(Nc3nc4c(OC)cccc4s3)o2)cc1	-8%	18µM*	104	-51%	24%	5.2µM*
O=C(C1CC(=O)N(c2ccc3c(c2)OCCO3)C1)N1CCN(c2cccc(C(F)(F)F)c2)CC1 (centres undefined)	1%	23µM*	-13	-24%	?	?
CC1CCN(CC(=O)Nc2cccc(Cl)c2)CC1	-6%	1%	-23	-5%	14%	?
CCCCC(=O)Nc1ccc2c(c1)nc(CN1CCN(C(=O)OCC)CC1)n2C	.	-29%	26	-15%	-17%	?
CC(=O)Nc1ccc(C(=O)N2CCCC(c3nc(SCc4ccccn4)ncc3C)C2)cc1 (centres undefined)	.	-5%	.	.	.	17%[9.04 µM]
C[N+](C)(C)C/C=C1/COCO1	4%	?	-9	-1%	12%	18µM*
c1ccc(Cn2c(-c3ccccc3)nc3nc4ccccc4nc32)cc1	-13%	23µM*	-2	-32%	-13%	21µM*
O=C(c1cccc(-c2nnc(-c3ccccc3)o2)c1)N1CCCCC1	5%	15µM*	0	0%	9%	?
O=C(NC1CCCC1)C(c1ccco1)N1CCC(O)(c2ccc(Cl)cc2)CC1 (centres undefined)	.	18µM*	-6	.	.	23µM*
CCOC(=O)C1(CC2CC2)CCN(Cc2ccc(O)c(Cl)c2)CC1	0%	.	.	.	.	.
CCOC(=O)c1ccc(NC(=O)C2Cc3ccccc3CN2S(=O)(=O)c2ccc(Cl)cc2)cc1 (centres undefined)	-4%	16µM*	.	-30%	.	?
CN1C(C(=O)Nc2ccccn2)C(=O)c2sc(Cl)cc2S1(=O)=O (centres undefined)	4%	8%	.	.	.	7%
C/C=C\C[C@@H](C)[C@@H](O)[C@H]1C(=O)N[C@@H](CC)C(=O)N(C)CC(=O)N(C)[C@@H](CC(C)C)C(=O)N[C@@H](C(C)C)C(=O)N(C)[C@@H](CC(C)C)C(=O)N[C@@H](C)C(=O)N[C@H](C)C(=O)N(C)[C@@H](CC(C)C)C(=O)N(C)[C@@H](CC(C)C)C(=O)N(C)[C@@H](C(C)C)C(=O)N1C	14%[56.1 µM]	.	.	.	.	.
NC(=O)N/N=C/c1ccc(-c2ccc([N+](=O)[O-])cc2)o1	-4%	?	-20	-22%	-30%	13%
SMILES	TDP1 inh	TDP1 cell noCPT	IL1B secr inh	HepG2 viability	TGFb inhibitor	TDP1 cell CPT
Nc1ncnc2c1ncn2COC(CO)CO	0%	0.71µM*	.	-4%	5%	0.32µM*
CN(C)CCOc1ccccc1Cc1ccccc1 (tested in a mixture with another compound)	.	-22%	.	.	.	-21%
O=C(O)Cc1csc(-c2ccccc2)n1	-3%	-8%	35	0%	2%	-8%
CCn1cc2nc(SCc3cccc(C(F)(F)F)c3)n(CCc3ccccc3)c(=O)c2n1	3%	13µM*	.	-18%	?	23µM*
Cc1nc(SCC(=O)N(CC(C)C)C2CCS(=O)(=O)C2)c2ccccc2n1 (centres undefined)	2%	?	-24	-9%	1%	-24%
N#Cc1cn(-c2ccccc2)nc1-c1cc2ccccc2oc1=O	-10%	16µM*	-3	-3%	-2%	?
COc1ccccc1CNc1nc(-c2ccco2)nn1S(C)(=O)=O	-3%	?	.	-30%	-1%	?
CC(C)Cn1nnnc1S(=O)(=O)CC#N	8%	.	.	.	.	.
Cn1c(SCc2ccc(Br)cc2)nc2c(c1=O)SCC2	5%	16µM*	14	-18%	20%	18µM*
C=C(C)C1CCC(C)=C1CC(C)(C)/C=N\n1cnnc1 (centres undefined)	7%	21µM*	13	-35%	-2%	10µM*
COc1ccc(-c2noc(-c3ccc(N4CCC(C)CC4)c([N+](=O)[O-])c3)n2)cc1OC	11%	-15%	.	-6%	4%	-20%
CC(C)(C)NC(=O)CSc1nc(Cc2ccccc2)nc2ccccc12	4%	?	?	-25%	?	?
C=CCCC(=O)NC1CCCc2c1cnn2-c1ccccc1F (centres undefined)	.	-7%	79	-27%	-34%	-14%
COc1ccc(OC)c(CNn2c(-c3cccc(C)c3)nc3ccccc3c2=O)c1	6%	?	-4	-16%	-6%	?
COc1ccc(C)c2sc(NC(=O)c3ccc(S(=O)(=O)N4CCOCC4)cc3)nc12	0%	?	.	6%	19%	?

Screening data: PubChem, National Center for Advancing Translational Sciences (NCATS)
